In PubChem BioAssay (NCI):
Compounds without any hit were thinned out: in the full panel of roughly 83,000, 20% have a hit.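 Activity criterion: percent growth below 10, measured after cells in 96-well plates were exposed to a single compound concentration for 48 hours.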 Unmarked numbers belong to inactive results. Calls of active or inactive are those of the source.

test system: BT-549 breast; assay: NCI-60 one-dose screen, 48 h (100 = growth as untreated, 0 = no growth, -100 = all killed); details: 10 µM unless noted
Procedure: Growth inhibition of the BT-549 human tumor cell line is measured as a screen for anti-cancer activity. Cells are grown in 96 well plates and exposed to the test compound for 48 hours. Compounds are tested at a single concentration, which is 10^-5 M for most compounds. The reported endpoint is percent growth (GI% or GIPRCNT), where numbers from 0 - 100% represent growth inhibition, and numbers from -100% - 0 represent cell death. For example, a value of 40 represents 60% growth inhibition. A value of 0 means no net growth occurred over the course of the experiment. A value of -40 indicates 40% of cells at the beginning of the experiment died by the end of the experiment. A value of -100 means all cells are dead at the end of the experiment.
NCI-60 Human Tumor Cell Lines Screen was performed using the standard one-dose NCI protocol, which is described in more detail at https://dtp.cancer.gov/discovery_development/nci-60/default.htm.
Compounds with GIPRCNT values below 10 were considered active. Activity score was based on GIPRCNT using the following formula: […]
Score is 0 for GIPRCNT values of 100 or above, 50 for GIPRCNT values of 0, and 100 for GIPRCNT values of -100.

| Compound | growth |
| --- | --- |
| NC(=O)c1c(NC(=O)c2ccc(F)cc2F)sc2c1CCC(=O)C2 | 42.2% |
| O=C(CSc1nc2ccccc2c(=O)n1-c1ccc(Cl)cc1)N/N=C/c1ccc(N2CCCCC2)cc1 | 104% |
| N#Cc1cccc(/C(N)=N/C(N)=N/c2nc3ccccc3s2)c1 | 49.3% |
| O=S(=O)(NCCNc1nccc(-n2cnc3ccccc32)n1)c1ccc(C(F)(F)F)cc1 | 53.1% |
| COC(=O)c1ccc(NC2=C/C(=N/S(=O)(=O)c3ccc(C(=O)O)cc3)c3ccccc3C2=O)cc1 | 84.2% |
| Cc1cccc(/C=C/C(=O)Nc2ncc(Cc3cccc(C)c3)s2)c1 | 66.6% |
| O=C(NNc1nc2cc(F)c(F)cc2n2c(CN3CC4CNCC4C3)ccc12)c1ncccn1 (stereo not given) | 28.1% |
| CC1(C)[C@@H](O)CC[C@]2(C)[C@H]3CC[C@@H]4[C@H]5[C@H](C(=O)/C=C\c6ccncc6)CC[C@]5(O)CC[C@@]4(C)[C@]3(C)CC[C@@H]12 | 68.2% |
| COc1ccc(Cn2cc3c(c2-c2cc(OC)c(OC)c(OC)c2)CCc2c(CN4CCCC4)noc2-3)cc1 | 76% |
| CCCSc1nc(Nc2ccc(/C(C)=N\NC(N)=S)cc2)c(C#N)c(-c2ccccc2)n1 | 88.5% |
| CCC1=Cc2cc(OC)ccc2OC12C=Cc1cc(OC)ccc1O2 (stereo not given) | 75.3% |
| Cc1cccc2c3c(sc12)C(c1ccc(F)cc1)C(C#N)=C(/N=C/c1ccc(Cl)cc1)O3 (stereo not given) | -26.5% (active) |
| CCCCCc1ccc(S(=O)(=O)Nc2cccc(-c3csc(NC(=O)CCCCCN4CCN(C)CC4)n3)c2)cc1 | 93.5% |
| CS(=O)(=O)Nc1cc(-c2ccc3ncc(C#N)c(NCc4cccc(F)c4)c3c2)cnc1Cl | -17.4% (active) |
| CC1=NC2=NN3C(=NN2C(c2ccccc2)=C1)N=NC(c1ccc(Br)cc1)=C3c1ccc(Br)cc1 | 115% |
| CN(C)CCNC(=O)c1ccc(-c2nc3ccc4[nH]ncc4c3c3c2CCC3)cc1 | -19.5% (active) |
| O=C(c1ccc(O)c(C(=O)N2Cc3ccc(OCCC[P+](c4ccccc4)(c4ccccc4)c4ccccc4)cc3C2)c1)N1Cc2cccc(F)c2C1 | 65.9% |
| C=CCn1c(SCC(=O)Nc2ccc(C(=O)/C=C/c3ccc(C)cc3)cc2)nnc1-c1c[nH]c2ccccc12 | 107% |
| COc1cc(Nc2c(C#N)cnn3cc(-c4cnn(CC(C)(C)O)c4)cc23)ccc1Cl | 85.5% |
| C#CCOc1ccc(/C=N\Nc2nc(-c3ccc(C)cc3)cs2)cc1OC | 80.7% |

| Compound | growth |
| --- | --- |
| NC(N)=Nc1ccc(Oc2cccc(Nc3ccc(Cl)c(C(F)(F)F)c3)c2)cn1 | 16.5% |
| COc1cc(/C=C/C(=O)c2ccc(NC(=O)CSc3nnc(-c4ccc(-c5nc6ccc(Cl)cc6[nH]5)cc4)o3)cc2)cc(OC)c1OC | 85.6% |
| Nc1ncc(-c2ccc(NS(=O)(=O)c3ccc(Cl)c(Cl)c3)cc2)[nH]1 | 69.9% |
| CN(C)C(=O)c1cc(-c2ccc3ncnc(NCc4ccccc4)c3c2)cnc1N | 111% |
| NS(=O)(=O)c1ccc(-n2cc(-c3cccc(NC(=O)c4ccc(N5CCOCC5)c(C(F)(F)F)c4)c3)nn2)cc1 | 73.2% |
| c1cn2c(ccc3nc(-c4cn[nH]c4)c4c(c32)CCCC4)n1 | 53.1% |
| O=C(Nc1ccc(F)c(F)c1)c1cc(-c2ccc(F)cc2F)ccc1O | -1.22% (active) |
| CC1(C)CC[C@]2(CN)CC[C@]3(C)C(=CC[C@@H]4[C@@]5(C)CCCNC(C)(C)[C@@H]5CC[C@]43C)[C@H]2C1 | 101% |
| CC(=O)N1C(=S)NC(=O)C1CC(C)C (stereo not given) | 115% |
| CC[C@@H](CO)Nc1ccc2ncc(C#Cc3cncc(C(=O)Nc4ccc(CN5CCN(C)CC5)c(C(F)(F)F)c4)c3)n2n1 | -91.7% (active) |
| CCNC(=O)N1CCc2cc(OC)c(OCCc3ccc(OC)nc3)cc2C1c1ccc(C)cc1C (stereo not given) | -6.5% (active) |
| CC(C)(C)c1ccc(C(=O)Nc2sc3c(c2C(N)=O)CCC(O)C3)cc1 (stereo not given) | 58.5% |
| CCCCCc1ccc(S(=O)(=O)Nc2cccc(-c3csc(NC(=O)CNCCN(C)C)n3)c2)cc1 | 104% |
| CC[C@]12C=CCN3CC[C@@]4(c5cc(NC(=O)COc6cc(O)c7c(=O)cc(-c8ccccc8)oc7c6)c(OC)cc5N(C)[C@H]4[C@@](O)(C(=O)OC)[C@@H]1OC(C)=O)[C@@H]32 | -36.2% (active) |
| O=C(NNc1nc2cc(F)ccc2n2c(CO)ccc12)c1cnccn1 | 22.6% |
| CC(=O)c1nnn(-c2c(C(=O)n3nc(C)cc3C)sc(=S)n2-c2ccccc2)c1C | 92.2% |
| Cc1ccc(NC(=O)N[C@@H](Cc2cc(F)cc(F)c2)C(=O)NC2C(=O)N3C[C@H](O)C[C@H]3C(=O)N3CCCC[C@H]3C(=O)N[C@@H](CO)C(=O)N3C[C@H](C)C[C@H]3C(=O)O[C@H]2C)c(F)c1 (stereo not given in full) | 43.5% |
| COc1ccc(/C=C/C(=O)c2cc(S(N)(=O)=O)c(OC)cc2OC)cc1 | 82.8% |
| CC(=O)c1ccc(Nc2nc(SCC(C)C)nc(-c3ccccc3)c2C#N)cc1 | 92% |
| CC(Nc1c(C#N)cnc2ccc(-c3cnc(N)nc3)cc12)c1ccccc1 (stereo not given) | 4.06% (active) |
